Compound activity: PubChem, National Center for Advancing Translational Sciences (NCATS)
A549 tox: counter-screen for Nrf2 inhibitors: cytotoxicity in A549 cells. A549 ARE-Fluc cells, CellTiter-Fluor viability, 18-24 h. Potency, µM (top dose mostly 46 µM), inactives show top-dose activity change, negative = cytotoxicity, hits mostly inhibitors. 390,000 tested, 0.16% active; further: potency means the concentration at half of the fitted maximal effect; on the % scale 0 is the no-effect control and ±100 the full control effect
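A549 ARE-Fluc cells in 5% FBS OPTI-MEM, 5000 cells/well, rested 2 h then exposed to compounds in concentration-response for 18-24 h at 37 °C. Viability by CellTiter-Fluor fluorescence (Ex 405/Em 525) after 30 min; luciferase luminescence (BugLite, 15 min, RT) read afterwards.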
12-LOX inh: blocks human arachidonate 12S-lipoxygenase; purified 12hLO, xylenol orange hydroperoxide absorbance; Potency, µM (titrated, usually from 108 µM), inactives show at the highest dose activity change, negative = inhibition, actives largely listed as inhibitors; 580,000 tested, 1.1% active; AID 1671190; further: potency means the concentration at half of the fitted maximal effect; on the % scale 0 is the no-effect control and ±100 the full control effect
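Hydroperoxide product was detected by ferrous iron/xylenol orange as the 573 to 405 nm absorbance ratio. Arachidonic acid at 40 uM (final) was turned over for 30 min at room temperature by 150 nM human 12hLO, pH 7.0 Hepes buffer, after 15 min compound preincubation.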
LDHA inh: LDHA (human) enzyme inhibition; P00338; purified LDHA, NADH/diaphorase-resazurin fluorescence; active compounds read low; 480,000 tested, 0.15% active; activity change, % (values are at about 110 or 230 µM); AID 1347041; in the data active means activity change below about -30%; inconclusive means mostly about -25% to -30%;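 further: plate controls were DMSO wells for no effect and wells without enzyme for full effect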
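Resorufin fluorescence (ex540/em590), read at 0 and 20 min after diaphorase/resazurin addition, reports the NADH left after a 5 min room-temperature reaction of 2 nM human LDH5 with 0.06 mM NADH and 0.2 mM pyruvate.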
mIDH1 inhibitor: inhibitors of human mutant IDH1 R132H. IDH1-R132H enzyme, NADPH consumption, diaphorase/resazurin fluorescence. Potency, µM (series often up to 76.6 µM), without a hit: at the top dose activity change, negative = inhibition, usual class: inhibitors. 390,000 tested, 0.093% active. AID 602179; further: potency means the concentration at half of the fitted maximal effect; on the % scale 0 is the no-effect control and ±100 the full control effect; nearly all actives have a fitted effect of over 65% in size
Target sequence (O75874 whole entry R132H, stated change not applied): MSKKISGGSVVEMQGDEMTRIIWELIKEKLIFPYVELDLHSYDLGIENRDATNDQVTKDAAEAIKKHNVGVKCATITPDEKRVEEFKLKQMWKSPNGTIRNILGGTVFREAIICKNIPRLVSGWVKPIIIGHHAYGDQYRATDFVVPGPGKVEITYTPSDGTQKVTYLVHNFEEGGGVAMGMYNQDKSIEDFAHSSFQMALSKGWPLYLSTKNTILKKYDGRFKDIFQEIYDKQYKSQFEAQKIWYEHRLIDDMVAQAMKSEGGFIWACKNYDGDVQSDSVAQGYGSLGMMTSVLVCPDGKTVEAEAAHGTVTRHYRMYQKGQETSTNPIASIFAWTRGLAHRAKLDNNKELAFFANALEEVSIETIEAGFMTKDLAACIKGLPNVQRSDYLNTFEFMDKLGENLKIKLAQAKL
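IDH1-R132H (0.5 ug/mL) preincubated 30 min with compound, then NADPH (0.016 mM) and alpha-KG (2 mM) added; 80 min at RT, pH 7.5. Remaining NADPH coupled via diaphorase/resazurin to fluorescence (540/590 nm); concentration-response curves normalized to no-enzyme control.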
Nrf2 block: Nrf2 pathway inhibition. Potency, µM (doses to about 46 µM), for the others: top-dose activity change, negative = inhibition, actives largely listed as inhibitors. A549 ARE-Fluc reporter, luciferase luminescence, 18-24 h. 360,000 tested, 2.1% active; further: potency means the concentration at half of the fitted maximal effect; on the % scale 0 is the no-effect control and ±100 the full control effect; nearly all actives have a fitted effect of over 60% in size
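Quantitative HTS in A549 cells stably bearing an antioxidant response element-firefly luciferase construct. Inhibition of Nrf2-driven transcription was scored by luminescence after 18-24 h of compound exposure at 37 °C.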
Nrf2 ARE act: activates Nrf2 signaling; AREc32 ARE-luciferase reporter (MCF7-derived line), luminescence, 24 h; AID 624171; 410,000 tested, 0.31% active; Potency, µM (titrated, usually from 46.1 µM), without a hit: at the highest dose activation, usual class: activators; further: potency means the concentration at half of the fitted maximal effect; % of control where 0% means no effect; nearly all actives have a fitted effect of over 65% in size
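For detection, Steady-Glo was added and plates sat 30 min at RT; before that, AREc32_Fluc cells grown overnight in OPTI-MEM/5% FBS had been treated with 23 nL compound for 24 hr at 37 deg C.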
Starred values were filed as active, the others as inactive; ? = inconclusive; . = no result shown; [ ] = dose if it differs, or a comment. A selection: hits, their analogues and other compounds. The true share with any hit is near 2.7%. Unless noted, the call rests on the fitted dose curve; in most records, active means well fitted curve in the direction sought with a large enough effect; inconclusive means small, poorly fitted or top-dose-only effect, or another doubt; inactive means no such curve, though single readings can be large; an effect the other way counts as inactive or inconclusive.

SMILES	A549 tox	12-LOX inh	LDHA inh	mIDH1 inhibitor	Nrf2 block	Nrf2 ARE act
CN(C)c1nc(NCc2ccccc2)nc(SCC(=O)Nc2ccccc2)n1	-11%	-37%	-3	-3%	23µM*	0%
CS(=O)(=O)c1ccc(C(=O)Nc2cc(-c3ccccc3)nn2-c2ccccc2)cc1	-13%	-10%	-6	2%	15µM*	3%
CCCNC(=O)c1ccc(COc2cccc3c2OC(C)(C)C3)cc1	.	-6%	3	.	.	.
CC(C)c1nnc(NC(=O)c2cc(-c3ccncc3)nc3ccccc23)s1	.	-5%	10	.	.	.
CCOC(=O)CSc1ccc2nnc(-c3ccccc3)n2n1	?	-17%	-6	3%	3%	0%
CCc1cccc(NC(=O)Cn2c(N3CCc4ccccc4C3)nc(C)cc2=O)c1	.	-9%	.	.	.	.
O=C(O)CC(NC(=O)c1ccc(-c2ccc(F)cc2)s1)C(=O)O (stereo not drawn)	.	7%	10	.	.	.
O=C(NCCc1ccc(Cl)cc1)c1ccc2c(Cl)c3c(nc2c1)CCCC3	.	-20%	7	.	.	.
Cn1nc(C(F)(F)F)c(Cl)c1C(=O)Nc1sc2c(c1C#N)CCCC2	.	?	-24	.	.	.
CCOC(=O)N1CCN(c2cc(C(=O)O)c3cc(NC(=O)C4CC4)ccc3n2)CC1	.	?	18	.	.	.
C[C@@](N)(C(=O)O)c1ccc(P(=O)(O)O)cc1	.	13µM*	.	.	.	.
CCOC(=O)c1c(C)nc2sc3c(=O)n(-c4ccc(OC)cc4)cnc3c2c1-c1ccc(OC)cc1	-2%	170%	-5	4%	2%	0%
COCCn1c(C)cc(C(=O)Cn2nc(C(=O)O)c3ccccc3c2=O)c1C	2%	-6%	-5	-6%	?	7%
CN(Cc1ccc(C(C)(C)C)cc1)C(=O)C1CCN(C(=O)Nc2ccccc2)CC1	-16%	10%	-4	2%	21µM*	2%
O=C(C=Cc1cccs1)c1ccc(Cl)s1	-3%	?	-4	7%	5%	22µM*
O=C(Nc1ccc(S(=O)(=O)N2CCCC2)cc1)C1CCN(S(=O)(=O)c2ccc(F)cc2)CC1	0%	-6%	-1	5%	23µM*	3%
O=C(OCC(=O)N1CCCC1=O)c1cc(-c2ccco2)nc2ccccc12	.	5.6µM*	12	.	.	.
O=C(Nc1nc(-c2cc(Cl)sc2Cl)cs1)c1ccccc1	?	-22%	-2	10%	?	10µM*
COc1cccc(NC(=O)c2ccc3c(c2)CCN3S(C)(=O)=O)c1	3%	35%	-3	9%	20%	4%
O=C(Nc1nc(-c2ccc(Cl)cc2)cs1)NC1CCCCC1	-12%	50µM*	2	2%	?	0%[9.22 µM]
Cc1cc(C(=O)O)ccc1-n1cccc1	.	-7%	3	.	.	.
CC(NS(=O)(=O)c1ccccc1F)C(=O)Nc1ccc(F)c(Cl)c1 (stereo not drawn)	.	-6%	13	.	.	.
Cc1ccc(-c2nc(NC(=O)c3nn(C)cc3[N+](=O)[O-])sc2C)cc1C	-21%	8%	-2	5%	26µM*	?
Cc1ccc(S(=O)(=O)Nc2ccc(Cl)cc2C(=O)c2ccc(F)cc2)cc1	-5%	-17%	-7	-8%	?	0%
COc1cc(C(=O)NCCc2csc(-c3ccccn3)n2)cc(OC)c1OC	.	25%	20	.	.	.
SMILES	A549 tox	12-LOX inh	LDHA inh	mIDH1 inhibitor	Nrf2 block	Nrf2 ARE act
CCCc1noc(-c2ccn3c(CNC(=O)c4ccc(C)c(F)c4)nnc3c2)n1	.	50µM*	.	.	.	.
C=CCn1c(CCc2cc(C(C)(C)C)c(O)c(C(C)(C)C)c2)n[nH]c1=S	18%	35µM*	0	-9%	-23%	5%
COc1ccc(CCN2C(=S)N(C)C(=O)C2CC(=O)Nc2ccc(OC)cc2)cc1 (stereo not drawn)	-6%	-21%	2	-5%	10%	5%
O=C(CSc1nc2cc([N+](=O)[O-])ccc2o1)Nc1ccc(Cl)cc1	.	22µM*	-8	.	.	.
COc1ccc(OC)c(C2CC(=O)N3CN(c4ccccc4)CSC3=C2C#N)c1 (stereo not drawn)	-3%	?	4	-1%	17%	3%
Cc1ccc(CNc2nc(-c3ccco3)nn2C(=O)CC(C)C)cc1	.	?	3	.	.	.
C=C1CC2(OC1=O)c1ccccc1CCc1ccccc12	?	-34%	-4	?	16µM*	?
CC(C)NC(=O)N1CCC(N2C(=O)C3(CCCC3)C2c2ccccc2)CC1 (stereo not drawn)	.	5%	.	.	.	.
OCCN(CC#CCC(O)(c1ccccc1)C1CCCC1)CCO (stereo not drawn)	2%	-7%	-5	1%	5%	-1%
COC(=O)c1ccc(C)c(NC(=O)C2CC3CCC2C3)c1 (stereo not drawn)	.	?	-4	.	.	.
Cc1ccccc1-c1nc(-c2cccnc2)no1	-5%	0%	-5	10%	?	13µM*
CC(C)(C)c1ccc(S(=O)(=O)CCc2ccccn2)cc1	4%	5%	-2	1%	?	0%
O=C(Cn1cc(C2CCCNC2)nn1)N1CCCC1 (stereo not drawn)	.	26%	.	.	.	.
CSc1ccc(/C=C2\C(=O)Oc3ccccc32)cc1	.	32µM*	8	.	.	.
CCc1ccccc1NC(=O)CN(C)Cc1c(O)ccc2ccccc12	2%	?	21	7%	-8%	19%
CCc1nnc(NC(=O)c2ccc(S(=O)(=O)N(C)Cc3ccccc3)cc2)o1	-25%	-3%	1	-11%	7.3µM*	-2%
Cc1ccc(COC(=O)c2cc(S(=O)(=O)N3CCOCC3)ccc2C)cc1	10%	1%	-1	-1%	16µM*	0%
Cc1ccccc1CNC(=O)c1nccnc1N	.	?	2	.	.	.
CSc1oc(-c2ccco2)nc1S(=O)(=O)c1ccccc1	0%	35µM*	-4	-2%	-1%	9%
CC(C)(C)C(=O)NCCc1nc2ccccc2n1CCCCOc1ccc(Cl)cc1	?	1%	3	2%	?	0%
CCn1cc(C(=O)NC(C)c2ccccc2)c(=O)c2cc(S(=O)(=O)N3CCc4ccccc4C3)ccc21 (stereo not drawn)	11%	?	-1	-9%	-10%	-1%
COc1ccc(CN2C(=O)c3cccnc3C2Nc2cc(Cl)ccc2OC)cc1 (stereo not drawn)	-4%	13µM*	7	-21%	12%	0%
FC(F)(F)c1nc(N2CCCC2)ncc1-c1nnnn1-c1ccc(Cl)cc1	-13%	-6%	1	4%	13µM*	3%
O=C(O)C(Cc1ccccc1)N1C(=O)/C(=C/C=C/c2ccco2)SC1=S (stereo not drawn)	-14%	5.6µM*	22	-3%	1%	-1%
